# A selection: hits, their analogues and other compounds. The true share with any hit is near 0.9%.
# BioA inh: BioA (M. tuberculosis) enzyme inhibition | purified M. tuberculosis BioA enzyme, plate reader | inhibition, % at 9.99 µM | 360,000 compounds, 0.096% hits; in the data active = inhibition above about 40%
# RecA splice inh: Mtb RecA intein splicing inhibition; P9WHJ3; cell-free RecA intein splicing, fluorescence; inhibition, % (test concentration not listed); 290,000 compounds, 0.75% hits; AID 2221; in the data active = inhibition above about 30%;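 note: 0% = vehicle wells and 100% = reference inhibitor control wells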
# TcdB GH inh: blocks C. difficile toxin B glycohydrolase activity; AID 652162; inhibition, % at 9.99 µM; P18177; TcdB glycohydrolase enzymatic assay, plate reader; 350,000 compounds, 0.24% hits; in the data active = inhibition above about 10%
# Rv3671c inh: Rv3671c (M. tuberculosis) protease inhibition. 320,000 compounds, 0.048% hits. AID 2606. inhibition, % at 5.96 µM; in the data active = inhibition above about 38%;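 note: extracellular domain of Rv3671c used as enzyme; 0% = enzyme with DMSO and 100% = no enzyme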
# UGM FP inh: inhibitors of M. tuberculosis UDP-galactopyranose mutase. 320,000 compounds, 0.06% hits. P9WIQ1. purified UGM, fluorescence polarization probe displacement. AID 504406. inhibition, % at 10 µM; in the data active = inhibition above about 10%, passing the limit was not always enough
# FadD28 binding: blocks FadD28 binding to the bisubstrate probe. fluorescence polarization. inhibition, % at 12.5 µM. 360,000 compounds, 0.22% hits; in the data active = inhibition above about 8.5%, passing the limit was not always enough
# The depositor's hits bear a star; x = no result given.
SMILES,BioA inh,RecA splice inh,TcdB GH inh,Rv3671c inh,UGM FP inh,FadD28 binding
COc1ccc(-c2ccc3n(c2=O)C[C@@H]2N[C@H]3[C@H](C(=O)N3CCCCC3)[C@H]2CO)cc1,x,x,0,x,x,x
C[C@H](CO)N1C[C@H](C)[C@@H](CN(C)C(=O)Nc2ccc(F)cc2)OCCCC[C@H](C)Oc2ccc(NS(=O)(=O)c3cn(C)cn3)cc2C1=O,0,x,0,x,x,x
C[C@@H]1CN([C@@H](C)CO)C(=O)Cc2cc(NC(=O)CCCCCC(=O)Nc3ccccc3N)ccc2O[C@H]1CN(C)C(=O)Nc1ccc2c(c1)OCO2,x,x,1,x,x,x
O=C(Cc1ccccn1)c1ccncc1,-1,x,10*,x,x,-3
O=C(Nc1nccs1)c1ccc(-c2ccc([N+](=O)[O-])cc2)o1,-2,6,3,1,20*,0
COC(CN(C(=O)CCl)C(C(=O)NC1CCCC(C)C1C)c1ccc(C)cc1)OC (stereo not given),5,45*,x,-8,0,-3
COc1cc(/C=C(\C#N)C(=O)N2CCCCC2)ccc1O,0,0,14*,5,-2,-3
COc1cccc(NCc2cc(=O)oc3cc(-c4ccccc4)c(O)cc23)c1,x,15,x,-9,-3,24*
CCOC(=O)N1CCN(S(=O)(=O)c2ccc(C(=O)NNc3nc4c(C)cccc4s3)cc2)CC1,1,5,1,11,-1,17*
CC(C)NC(=O)N1CC[C@@H]2[C@H]1c1cc(-c3ccccc3)ccc1N(C)[C@H]2CO,0,x,15*,x,x,x
S=C(NCc1ccccc1)NCc1cccc(CNC(=S)NCc2ccccc2)c1,3,7,1,-87,1,25*
Cn1nc([N+](=O)[O-])nc1Sc1nnc(-c2ccccc2)o1,0,32*,x,0,-3,-4
O=C(Cn1nnc(-c2ccccc2)n1)Nc1ccc2c(c1)OCO2,-3,1,x,0,1,0
S=c1[nH]nc(-c2ccccn2)n1/N=C/c1ccc(Cl)cc1,x,-13,15*,7,2,1
CCC(=O)N1CC2(C1)CN(C(=O)Nc1ccccc1F)[C@H](CO)c1[nH]c3cc(OC)ccc3c12,x,x,2,x,x,x
Cc1cc(N/N=C/c2ccc(O)cc2O)nc(N2CCOCC2)n1,1,-3,15*,3,-2,3
COc1ccccc1/C=N/NC(=O)CCSc1ccccc1,3,1,-1,2,0,-3
CCOC(=O)c1cc([N+](=O)[O-])sc1N,-1,6,29*,7,-1,-2
COc1ccccc1C1=NNC(=NCc2ccccc2)SC1,x,1,10*,6,-1,-1
Cc1cc(C)n2nc(SCC(=O)N/N=C/c3cccc(Br)c3)nc2n1,x,-2,3,-7,-3,0
CC(=O)OCCNc1cc(SC(C)C)c2nonc2c1[N+](=O)[O-],x,23,1,-1,1,1
O=C1CC(=O)N(Cc2ccco2)C(=O)N1,-3,2,x,-14,-2,4
CC(=O)c1cccc(OCC(=O)c2cc(C)n(-c3cc(C)on3)c2C)c1,11,3,16*,3,2,0
Cc1cc(C(=O)N2CCN(Cc3ccccc3)CC2)ccc1[N+](=O)[O-],1,x,12*,-5,1,-1
C/C(C/C(C)=C1/SC(=S)NC1=O)=C1\SC(=S)NC1=O,x,x,-2,x,x,20*
SMILES,BioA inh,RecA splice inh,TcdB GH inh,Rv3671c inh,UGM FP inh,FadD28 binding
C[C@@H]1CN([C@@H](C)CO)C(=O)c2cccc(NS(=O)(=O)c3ccc(Cl)cc3)c2O[C@H]1CN(C)Cc1ccncc1,-1,x,0,x,x,x
O=C(NC(=S)NCc1ccccc1)c1cccnc1,5,0,16*,-9,2,-3
Cn1nc(-c2ccccc2)c2nc3ccccc3nc21,-13,-3,x,4,28*,-2
C[C@@H]1CCCCO[C@@H](CN(C)C)[C@H](C)CN([C@H](C)CO)C(=O)c2cc(NC(=O)Nc3cccc4ccccc34)ccc2O1,-1,x,1,x,x,x
C[C@@H]1CN([C@@H](C)CO)C(=O)Cc2cc(NS(=O)(=O)c3cn(C)cn3)ccc2O[C@@H]1CN(C)S(=O)(=O)c1ccc(F)cc1,x,x,0,x,x,x
CCCNC(=O)N1C[C@H](O)COC[C@H]2O[C@@H](CC(=O)N3CCOCC3)CC[C@@H]21,-1,x,0,x,x,x
CS(=O)(=O)N1[C@@H]2c3ccc(-c4ccccc4)c(=O)n3C[C@@H]2[C@@H](CO)[C@@H]1C(=O)NC1CCC1,-1,x,-2,x,x,x
CN(C)c1ccc(NC(=O)/C=C/c2c(Cl)cccc2Cl)cc1,x,-3,13*,-8,-3,0
FC(F)(F)c1cc(CCN2CCNC[C@H]2Cc2cccc3ccccc23)cc(C(F)(F)F)c1,-2,19,11*,-3,1,-26
O=C(O)CCCN1C(=O)/C(=C\c2ccco2)SC1=S,x,7,-2,x,x,5
CC(=O)Nc1ccc(-c2cc(NC(C)=O)n(-c3ccccc3)n2)cc1,-1,0,x,2,0,-5
CCc1cccc2c(C(=O)CN3C(=O)C(=O)N(C4CCCC4)C3=O)c[nH]c12,x,x,2,5,1,14*
CN(c1ccccc1)S(=O)(=O)c1cccc(C(=O)NCCc2ccc(O)c(O)c2)c1,x,-2,15*,-7,1,-1
CC(C)CC#Cc1ccc2c(c1)O[C@H](CN(C)C(=O)c1ccccn1)[C@H](C)CN([C@@H](C)CO)S2(=O)=O,2,x,0,x,x,x
C[C@@H]1CCCCO[C@@H](CN(C)S(=O)(=O)c2ccc(F)cc2)[C@H](C)CN([C@H](C)CO)C(=O)c2cc(NC(=O)C3CCCCC3)ccc2O1,-2,x,1,x,x,x
O=C(C[C@@H]1CC[C@H](NC(=O)Nc2ccccc2F)[C@@H](CO)O1)NCc1ccc(Cl)cc1,-3,x,0,x,x,x
CCCc1[nH]nc2c1C(c1ccc(OCCN3CCOCC3)c(OC)c1)C(C#N)=C(N)O2 (stereo not given),6,32*,x,7,4,1
Oc1ccc(Br)cc1/C=N/n1c(C2CCCCC2)n[nH]c1=S,2,-3,-2,-3,-1,16*
CC(=O)N(C)C[C@@H]1Oc2cc(C#Cc3ccccn3)ccc2S(=O)(=O)N([C@@H](C)CO)C[C@@H]1C,2,x,0,x,x,x
O=C1NC(=Nc2ccccc2Cl)S/C1=C\c1cc([N+](=O)[O-])ccc1O,3,7,-3,22,-2,30*
CCOc1cc(C(c2c(C)[nH][nH]c2=O)c2c(C)[nH][nH]c2=O)ccc1OS(=O)(=O)c1ccccc1,-1,97*,x,3,3,-6
N#CC1=C(N)Oc2ccc3ccc(O)cc3c2C1c1ccsc1 (stereo not given),x,18,-1,x,x,15*
C[C@@H]1CN([C@H](C)CO)S(=O)(=O)c2ccc(C#CCN(C)C)cc2O[C@@H]1CN(C)CC1CC1,-1,x,0,x,x,x
Cc1ccc2c(c1)c1nnc(SCC(=O)Nc3ccc(N(C)C)cc3)nc1n2CC(=O)O,1,39*,0,2,-3,-2

# From PubChem BioAssay
